Source: PubChem BioAssay (Tox21)
Several values for one entry are separate records, joined by “and”; a condition that tells them apart may be missing. Identical values can stand only once. Records with an inconclusive call do not appear. Activity calls are given as the source filed them. Calls follow the shape of the dose curve; as a rule, active = well fitted curve in the direction sought with a large enough effect in the repeat runs; inconclusive = weak or mixed curves; inactive = no such curve, though single readings can be large; an effect the other way counts as inactive or inconclusive.

Columns and labels:
[1] = A CellTox Green Cytotoxicity Assay to monitor cytotoxicity in HEK293 cells - 40 hour (AID 1224871); also: nearly all actives have a fitted effect of over 45% in size; also: potency is read from the fitted curve at half-maximal effect
Procedure, shortened: (§1)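 Dead-cell fluorescence measured kinetically: asymmetric cyanine dye, HEK293, 600 cells/well, 5 h settle, 23 nL cpd/DMSO, 37 C, reads 0–40 h every 8 h.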

[2] = qHTS RealTime-Glo MT Cell Viability Assay in HepG2 cells - 8 hour (AID 1224873); also: nearly all actives have a fitted effect of over 55% in size
Procedure, shortened: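 Real-time viability: cells seeded at 600 per well together with NanoLuc and cell-permeant prosubstrate, compounds added after 5 h incubation. Luminescence tracked at 0, 8, 16, 24, 32 and 40 h of exposure.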

[3] = qHTS RealTime-Glo MT Cell Viability Assay in HEK293 cells - 40 hour (AID 1224874); conditions: RealTime-Glo luminescence; max response: active compounds read low; also: nearly all actives have a fitted effect of over 50% in size; also: potency is read from the fitted curve at half-maximal effect
Procedure, shortened: (§2)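 600 HEK293 cells per well, dispensed already mixed with RealTime-Glo MT reagents. Compound dosing came 5 h later. The same wells were read for luminescence at 0, 8, 16, 24, 32 and 40 h of exposure at 37 C.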

[4] = A CellTox Green Cytotoxicity Assay to monitor cytotoxicity in HEK293 cells - 24 hour (AID 1224875); also: series mostly up to about 77 µM; nearly all actives have a fitted effect of over 45% in size
Procedure, shortened: as §1

[5] = A CellTox Green Cytotoxicity Assay to monitor cytotoxicity in HepG2 cells - 16 hour (AID 1224876); also: nearly all actives have a fitted effect of over 45% in size; also: potency is read from the fitted curve at half-maximal effect
Procedure, shortened: (§3)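 First, HepG2 cells (600/well) mixed with reagent were plated; second, after 5 h at 37 C they received compounds via pintool; third, fluorescence was measured at 0 h through 40 h at 8 h intervals.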

[6] = A CellTox Green Cytotoxicity Assay to monitor cytotoxicity in HepG2 cells - 24 hour (AID 1224878); also: nearly all actives have a fitted effect of over 45% in size; also: potency is read from the fitted curve at half-maximal effect
Procedure, shortened: as §3

[7] = A CellTox Green Cytotoxicity Assay to monitor cytotoxicity in HepG2 cells - 40 hour (AID 1224879); also: nearly all actives have a fitted effect of over 40% in size; also: potency is read from the fitted curve at half-maximal effect
Procedure, shortened: as §3

[8] = qHTS RealTime-Glo MT Cell Viability Assay in HEK293 cells - 0 hour (AID 1224880); also: nearly all actives have a fitted effect of over 45% in size; also: potency is read from the fitted curve at half-maximal effect
Procedure, shortened: as §2

[9] = A CellTox Green Cytotoxicity Assay to monitor cytotoxicity in HEK293 cells - 32 hour (AID 1224881); also: nearly all actives have a fitted effect of over 40% in size; also: potency is read from the fitted curve at half-maximal effect
Procedure, shortened: as §1

[10] = A CellTox Green Cytotoxicity Assay to monitor cytotoxicity in HepG2 cells - 32 hour (AID 1224883); also: nearly all actives have a fitted effect of over 50% in size; also: potency is read from the fitted curve at half-maximal effect
Procedure, shortened: as §3

[11] = qHTS RealTime-Glo MT Cell Viability Assay in HEK293 cells - 24 hour (AID 1224886); also: nearly all actives have a fitted effect of over 50% in size; also: potency is read from the fitted curve at half-maximal effect
Procedure, shortened: (§4)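 Quantitative high-throughput screen of the Tox21 10K library in HEK293: cells and RealTime-Glo reagents plated together, compound added at 5 h, luminescence monitored through 40 h at 37 C.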

[12] = qHTS RealTime-Glo MT Cell Viability Assay in HEK293 cells - 8 hour (AID 1224887); also: nearly all actives have a fitted effect of over 50% in size; also: potency is read from the fitted curve at half-maximal effect
Procedure, shortened: as §2

[13] = A CellTox Green Cytotoxicity Assay to monitor cytotoxicity in HEK293 cells - 16 hour (AID 1224888); also: nearly all actives have a fitted effect of over 35% in size
Procedure, shortened: as §1

[14] = qHTS RealTime-Glo MT Cell Viability Assay in HepG2 cells - 0 hour (AID 1224889); also: nearly all actives have a fitted effect of over 50% in size; also: potency is read from the fitted curve at half-maximal effect
Procedure, shortened: (§5)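 Compound treatment began 5 h after plating HepG2 cells (600/well) with NanoLuc luciferase and prosubstrate. Plates stayed at 37 C for 40 h; luminescence was captured at six time points, 0 h through 40 h.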

[15] = qHTS RealTime-Glo MT Cell Viability Assay in HepG2 cells - 32 hour (AID 1224877); also: nearly all actives have a fitted effect of over 55% in size
Procedure, shortened: as §5

[16] = A CellTox Green Cytotoxicity Assay to monitor cytotoxicity in HepG2 cells - 0 hour (AID 1224882); also: nearly all actives have a fitted effect of over 35% in size; also: potency is read from the fitted curve at half-maximal effect
Procedure, shortened: as §3

[17] = A CellTox Green Cytotoxicity Assay to monitor cytotoxicity in HEK293 cells - 8 hour (AID 1224884); also: nearly all actives have a fitted effect of over 35% in size
Procedure, shortened: as §1

[18] = qHTS RealTime-Glo MT Cell Viability Assay in HepG2 cells - 16 hour (AID 1224885); also: nearly all actives have a fitted effect of over 50% in size
Procedure, shortened: as §5

[19] = qHTS RealTime-Glo MT Cell Viability Assay in HEK293 cells - 16 hour (AID 1224872); also: nearly all actives have a fitted effect of over 50% in size; also: potency is read from the fitted curve at half-maximal effect
Procedure, shortened: as §4
% is scaled to controls: 0 for no effect and ±100 for the full control effect.

COC(=O)C1=C(C)NC(C)=C(C(=O)O[C@@H]2CCCN(Cc3ccccc3)C2)[C@@H]1c1cccc([N+](=O)[O-])c1
active: Potency [8] 8.49 µM | Potency [14] 5.35 µM
inactive: Potency [1] | Potency [2] | max response [3] -29.2% | Potency [4] | Potency [5] | Potency [6] | Potency [7] | Potency [9] | Potency [10] | Potency [11] | Potency [12] | Potency [13]

CC(C)c1nc(CN(C)C(=O)N[C@H](C(=O)N[C@@H](Cc2ccccc2)C[C@H](O)[C@H](Cc2ccccc2)NC(=O)OCc2cncs2)C(C)C)cs1
active: Potency [3] 21.3 µM | Potency [7] 21.3 µM | Potency [11] 21.3 µM
inactive: Potency [2] | Potency [5] | Potency [15] | Potency [6] | Potency [8] | Potency [16] | Potency [17] | Potency [18] | Potency [13] | Potency [14]

c1cc(N(CC2CO2)CC2CO2)ccc1Cc1ccc(N(CC2CO2)CC2CO2)cc1 (stereo not given)
active: Potency [1] 49 µM | Potency [19] 43.6 µM | Potency [3] 24.5 µM | Potency [11] 43.6 µM
inactive: Potency [4] | Potency [5] | Potency [8] | Potency [16] | Potency [17] | Potency [13] | Potency [14]

Brc1cc2ccccc2c2ccccc12
inactive: Potency [2] | Potency [4] | Potency [5] | Potency [15] | Potency [6] | Potency [8] | Potency [16] | Potency [10] | Potency [17] | Potency [18] | Potency [13] | Potency [14]
active: Potency [7] 39.2 µM

COc1ccccc1NC(=O)c1cc2ccccc2cc1O
inactive: Potency [1] | Potency [4] | Potency [5] | Potency [6] | Potency [8] | Potency [9] | Potency [16] | Potency [10] | Potency [17] | Potency [13] | Potency [14]
active: Potency [19] 24.5 µM | Potency [3] 34.7 µM | Potency [11] 34.7 µM | Potency [12] 34.7 µM

C[C@@H](CN(C)C)CN1c2ccccc2Sc2ccccc21
inactive: Potency [2] | Potency [4] | Potency [16] | Potency [17] | Potency [12] | Potency [13]
active: Potency [5] 23.9 µM | Potency [6] 26.8 µM | Potency [7] 26.8 µM | Potency [9] 13.4 µM | Potency [10] 26.8 µM

C=Cc1ccc(S(=O)(=O)O)cc1
active: Potency [6] 49 µM | Potency [7] 54.9 µM | Potency [16] 49 µM | Potency [10] 54.9 µM
inactive: Potency [19] | Potency [2] | max response [3] -10.1% | Potency [8] | Potency [18] | Potency [11] | Potency [12] | Potency [14]

COc1ccccc1N1CCN(CC(O)COc2cccc3ccccc23)CC1 (stereo not given)
active: Potency [7] 30.1 µM | Potency [10] 26.8 µM
inactive: Potency [1] | Potency [2] | Potency [4] | Potency [8] | Potency [9] | Potency [16] | Potency [17] | Potency [18] | Potency [12] | Potency [13]

O=C=Nc1ccc(Cl)c(Cl)c1
inactive: Potency [19] | Potency [2] | max response [3] -3.97% | Potency [4] | Potency [6] | Potency [7] | Potency [8] | Potency [9] | Potency [10] | Potency [17] | Potency [18] | Potency [11] | Potency [12] | Potency [13] | Potency [14]

CN1C(=O)N(c2ccccc2Br)Cc2cnc(Nc3ccc4c(c3)OCC(CO)O4)nc21 (stereo not given)
active: Potency [19] 6.92 µM | Potency [3] 4.36 µM | Potency [12] 17.4 µM
inactive: Potency [1] | Potency [4] | Potency [5] | Potency [8] | Potency [9] | Potency [16] | Potency [17] | Potency [13]

C[C@@H]1CC(=O)NN=C1c1ccc(NN=C(C#N)C#N)cc1
active: Potency [7] 15.1 µM and 13.4 µM | Potency [10] 16.9 µM and 10.7 µM
inactive: Potency [1] | Potency [2] | Potency [4] | Potency [5] | Potency [9] | Potency [16] | Potency [17] | Potency [11] | Potency [12] | Potency [13]

c1csc(SSc2cccs2)c1
inactive: Potency [4] | Potency [5] | Potency [8] | Potency [17] | Potency [14]
active: Potency [7] 54.9 µM

CN1CCCC(n2nc(Cc3ccc(Cl)cc3)c3ccccc3c2=O)CC1 (stereo not given)
inactive: Potency [2] | Potency [8] | Potency [16] | Potency [17] | Potency [18] | Potency [13] | Potency [14]
active: Potency [19] 7.56 µM | Potency [3] 9.52 µM | Potency [5] 26.8 µM | Potency [7] 23.9 µM | Potency [9] 30.1 µM | Potency [10] 23.9 µM | Potency [11] 8.49 µM | Potency [12] 7.56 µM

CCOC(C)=O
inactive: Potency [1] | Potency [19] | Potency [2] | max response [3] 0.693% | Potency [4] | Potency [6] | Potency [7] | Potency [8] | Potency [9] | Potency [10] | Potency [11] | Potency [12] | Potency [13]

O=C(/C=C/c1ccccc1)OCCc1ccccc1
inactive: Potency [19] | Potency [2] | max response [3] -0.613% | Potency [4] | Potency [5] | Potency [15] | Potency [6] | Potency [7] | Potency [8] | Potency [9] | Potency [16] | Potency [10] | Potency [17] | Potency [18] | Potency [11] | Potency [12] | Potency [13] | Potency [14]

CN(C)CCC=C1c2ccccc2C=Cc2ccccc21
inactive: Potency [19] | Potency [2] | Potency [4] | Potency [15] | Potency [9] | Potency [16] | Potency [17] | Potency [18] | Potency [11] | Potency [12] | Potency [13]
active: Potency [5] 23.9 µM | Potency [7] 23.9 µM | Potency [10] 23.9 µM
